Sampled rows, rich in hits. Any-hit rate of the full collection: about 12%.
JMJD2A Tudor inh – inhibitors of human JMJD2A Tudor domain | O75164 | AlphaScreen JMJD2A-Tudor / H3K4me3 peptide binding | Potency, µM (top dose mostly 114 µM), inactives show at the highest dose activity change, negative = inhibition, hits mostly inhibitors | hit rate 4.4% among 390,000 | AID 504339; note: % is set by controls: 0 for no effect and ±100 for the full control effect; nearly all actives have a fitted effect of over 50% in size
G9a inh – blocks human histone lysine methyltransferase G9a | Q96KQ7 | G9a H3K9 monomethylation, AlphaScreen, 2 h | Potency, µM (top dose mostly 102 µM), without a hit: top-dose activity, negative = inhibition, actives largely listed as inhibitors | hit rate 8.8% among 350,000; note: % is set by controls: 0 for no effect and ±100 for the full control effect; nearly all actives have a fitted effect of over 75% in size
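AlphaScreen detection with an anti-monomethyl H3K9 antibody quantified product after a 2 h room-temperature reaction containing 500 nM biotinylated H3K9 peptide, 20 µM SAM and 20 nM enzyme, which had been preincubated 15 min with compound.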
Sfp PPTase inh – Sfp phosphopantetheinyl transferase inhibition; Biochemical Sfp PPTase activity, qHTS; hit rate 3.5% among 310,000; Q9F4F7; Potency, µM, inactives show largest response in the series, negative = inhibition, actives largely listed as inhibitors;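 note: the enzyme is Sfp with the accession as filed and its product quenches rhodamine fluorescence; 0% = enzyme reaction without inhibitor and -100% = no enzyme wells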
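With Hepes-Na pH 7.6 buffer containing 10 mM MgCl2, Sfp (15 nM) modified BHQ-2-YbbR (12.5 uM) using rhodamine-CoA (5 uM). Two reads 30 minutes apart at 525/598 nm yielded each well's rate.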
BAZ2B inh – inhibitors of human BAZ2B bromodomain | AlphaScreen BAZ2B-H3K14Ac peptide displacement | Potency, µM (top dose mostly 114 µM), for inactives: at the top dose activity change, negative = inhibition, most hits filed as inhibitors | AID 504333 | hit rate 4.4% among 360,000 | Q9UIF8; note: % is set by controls: 0 for no effect and ±100 for the full control effect; nearly all actives have a fitted effect of over 60% in size
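Inhibition is scored as reduced AlphaScreen emission. The BAZ2B/b-H3(5-23)K14Ac complex (50 nM each) in PBS pH 7.4, 0.01% Tween-20 meets compound (up to 110 uM) for 30 min at RT before bead addition.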
PLK1 PBD inh – inhibitors of human PLK1 polo-box domain binding; Plk1 PBD binding of FITC phosphopeptide, fluorescence polarization; hit rate 2.8% among 360,000; P53350; Potency, µM, without a hit: max response, negative = inhibition, hits mostly inhibitors; note: series mostly up to about 57 µM; % is set by controls: 0 for no effect and ±100 for the full control effect; nearly all actives have a fitted effect of over 65% in size
Target sequence (P53350 whole entry, looked up, the tested form may be a part): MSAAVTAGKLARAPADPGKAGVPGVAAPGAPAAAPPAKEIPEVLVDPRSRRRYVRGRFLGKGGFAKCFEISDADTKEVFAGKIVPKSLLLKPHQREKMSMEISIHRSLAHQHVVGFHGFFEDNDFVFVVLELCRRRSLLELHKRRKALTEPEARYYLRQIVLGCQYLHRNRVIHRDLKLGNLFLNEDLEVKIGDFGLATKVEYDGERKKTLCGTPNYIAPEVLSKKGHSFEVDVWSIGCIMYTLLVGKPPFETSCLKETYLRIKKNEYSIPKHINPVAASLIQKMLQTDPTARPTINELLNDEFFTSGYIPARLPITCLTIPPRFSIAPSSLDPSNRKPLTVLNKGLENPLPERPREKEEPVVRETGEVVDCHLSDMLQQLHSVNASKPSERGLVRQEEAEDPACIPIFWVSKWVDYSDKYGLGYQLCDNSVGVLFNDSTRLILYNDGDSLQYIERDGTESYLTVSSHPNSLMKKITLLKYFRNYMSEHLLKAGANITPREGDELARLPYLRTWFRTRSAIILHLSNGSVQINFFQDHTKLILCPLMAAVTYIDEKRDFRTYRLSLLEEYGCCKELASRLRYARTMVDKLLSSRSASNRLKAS
HP1b binding inh – blocks HP1-beta chromodomain binding to methylated histone tails; P83916; AlphaScreen HP1-beta / biotin-H3K9me3 peptide binding; Potency, µM (titrated, usually from 114 µM), for inactives: at the top dose activity change, negative = inhibition, hits mostly inhibitors; hit rate 0.56% among 390,000; AID 540317; note: nearly all actives have a fitted effect of over 70% in size
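HP1-beta protein (50 nM final) preincubated 30 min at room temperature with biotinylated H3(1-18)K9me3 peptide (50 nM) in PBS pH 7.4, 0.01% Tween-20, then compound added for 30 min. AlphaScreen streptavidin donor/nickel chelate acceptor beads (10 ug/mL final), 30 min dark, luminescence read.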
* marks the source's active call; other numbers are inactive results; ? = inconclusive; · = no result given; [ ] = another dose, or the depositor's remark. Calls come from the whole dose curve; as a rule, active = well fitted curve in the direction sought with a large enough effect; inconclusive = small, poorly fitted or top-dose-only effect, or another doubt; inactive = no such curve, though single readings can be large; an effect the other way counts as inactive or inconclusive. Potency is the fitted concentration of half-maximal effect.

SMILES | JMJD2A Tudor inh | G9a inh | Sfp PPTase inh | BAZ2B inh | PLK1 PBD inh | HP1b binding inh
NS(=O)(=O)c1cccc(Nc2nc3ccccc3nc2NS(=O)(=O)c2ccc(Cl)cc2)c1 | -10% | · | · | · | 17µM* | 26%[57 µM]
COn1c(C)c(C(C)=O)c2c3nonc3ccc21 | 2% | 3% | -24% | 13% | -23% | 24%
CCOC(=O)C1CCCN(Cc2sccc2C)C1 (stereo not given) | 2.8µM* | 22µM* | -27% | 50µM* | -4% | ?
Cc1nn(CC(=O)Nc2ccc(OC(F)(F)F)cc2)c(=O)c2c(C)n(-c3ccc(Cl)cc3)nc12 | -11% | 9%[59 µM] | · | 3% | · | 16%[57 µM]
Cn1c(=O)c2c(nc(N3CCCCCC3)n2CC(O)COc2ccccc2)n(C)c1=O (stereo not given) | ? | 10%[0.0925 µM] | -14% | -4% | 3µM* | ?
CC(C)(C)OC(=O)N1CCCC(C(=O)Nc2cccc(C(=O)N3CCOCC3)c2)C1 (stereo not given) | -17% | · | · | · | -14% | 32%
Cc1cccc(N=Nc2c(N)n[nH]c2-c2ccc(Cl)cc2)c1 | ? | 22%[0.501 µM] | 11% | ? | -11% | -17%
CNC(=S)N(CCc1c(C)[nH]c2ccc(OC)cc12)Cc1ccco1 | ? | 50µM* | 12% | ? | -21% | -6%
COCCN(C(=O)c1cc2c(s1)CCC2)c1c(N)n(CC(C)C)c(=O)[nH]c1=O | ? | -45%[12.7 µM] | · | 56µM* | -26% | 20%
O=C(O)c1cc(-c2ccc(/C=N/N3C(=O)C4C5C=CC(CC5)C4C3=O)o2)ccc1Cl (stereo not given) | 0% | -36% | 9% | -15% | -5% | 22%
CC1(C(=O)NS(=O)(=O)c2cccs2)CCN1C(=O)CC1CCCC1 (stereo not given) | · | · | · | · | -2% | ·
CCOc1cc(CNCc2cc(OC)cc(OC)c2)ccc1OC | 1µM* | 40µM* | -16% | ? | -8% | ?
COc1cc2c(cc1OC)C[N+](C)(C)CC2 | 50µM* | -10%[12.7 µM] | ? | -6% | -6% | 9%
N=C1/C(=C/c2cccn2Cc2ccc(Cl)cc2)C(=O)N=C2SC=CN12 | -17% | 7% | 40µM* | ? | -6% | -9%
O=C(NCCc1ccccc1)c1ccc2c(c1)N(Cc1ccc(Cl)cc1)C(=O)CS2 | -2% | 18%[59 µM] | · | 5% | · | 35%
COc1ccc(C(=O)/C=C/c2cn(CC(O)CN(CC(C)C)CC(C)C)c3ccccc23)cc1OC (stereo not given) | -34% | -5%[59 µM] | · | -18% | · | 29%
COc1ccccc1NC(=O)c1ccccc1NC(=O)c1ccccc1 | 11% | -31%[59 µM] | · | -3% | · | 40%
COc1ccc(N2CCN(C(=O)CCNS(=O)(=O)c3ccc4c(c3)CCN4C(=O)C3CC3)CC2)cc1 | -31% | ? | · | -34% | · | 5%[57 µM]
O=C(Nc1nc(-c2ccccc2)cs1)c1ccc(Br)o1 | -31% | ? | 25µM* | -30% | 30µM* | ?
Cc1nn(-c2ccccc2)c(C)c1NC(=O)COC(=O)c1ccc(O)cc1O | -12% | -10%[0.501 µM] | 8% | -7% | -3% | 29%
Cc1ccc(NC(=O)CSc2nc3nccnc3c(=O)n2CCc2c[nH]c3ccccc23)c(C)c1 | 6% | 2%[59 µM] | · | -16% | · | 38%
Cc1cccc(OCC(=O)N(Cc2ccc(N(C)C)cc2)Cc2ccco2)c1C | 22µM* | 14µM* | · | 10µM* | · | ?
CCNC(=S)N/N=C(\C)c1ccc2ccccc2c1OC(F)F | ? | 45µM* | 0% | ? | -13% | ?
COc1ccc(Cl)cc1NC(=O)NN1CCN(C)CC1 | 3% | 50µM* | 5% | 50µM* | 2% | 36%
CC(=O)Nc1cccc(C(=O)Nc2ccc(S(=O)(=O)NC3=NCCCCC3)cc2)c1 | -15% | 19%[0.501 µM] | · | 4% | -10% | 20%
SMILES | JMJD2A Tudor inh | G9a inh | Sfp PPTase inh | BAZ2B inh | PLK1 PBD inh | HP1b binding inh
COc1ccccc1NC(=S)c1ccccc1 | -21% | 7.9µM* | 32µM* | -10% | 27µM* | -27%
COc1ccc(CN(Cc2ccccn2)S(=O)(=O)c2ccc(-n3cnnn3)c(OC)c2)cc1 | -13% | 50µM* | 4% | -33% | -4% | 30%
Cc1ccccc1N1CC(C(=O)Nc2ccc(S(=O)(=O)NCC3CCCO3)cc2)CC1=O (stereo not given) | 89µM* | -3% | 3% | 0% | ? | 6%
CCCCn1c(N)c(N(CCOC)C(=O)c2cc(-c3ccccc3)nc3ccccc23)c(=O)[nH]c1=O | -10% | -9%[59 µM] | · | -5% | -11% | 25%
O=C(Cn1cnc([N+](=O)[O-])c1)NCc1ccc(F)cc1 | 4% | · | -2% | 7% | -9% | 19%
C(=N\Nc1ncnc2ccccc12)/c1ccccc1 | -11%[11.4 µM] | -3% | -22% | ? | -6% | 11%
C/C=C/C(=O)Nc1cccc(C2=NOC3(C2)C[C@H](C(N)=O)N(C(=O)/C=C/C)C3)c1 (stereo not given in full) | -15% | -3%[59 µM] | 9% | 0% | -12% | 23%
Cc1csc(Nc2ccccc2C(F)(F)F)n1 | 1% | 24%[0.0925 µM] | -1% | ? | 0% | 6%
CCS(=O)(=O)Nc1cccc(C2=NN(S(=O)(=O)c3ccc(C)cc3)C(c3ccco3)C2)c1 (stereo not given) | ? | ? | 50µM* | · | -15% | 23%
C=CCNc1nc(C(=O)OCC(=O)c2ccc(Cl)cc2)cs1 | 50µM* | 50µM* | · | 35µM* | -26% | -38%

Assay outcomes deposited in PubChem by National Center for Advancing Translational Sciences (NCATS).
